The whole screen tested about 400,000 compounds, of which about 2,100 (0.53%) were called active. Another 14% or so got no clear call; they are omitted. How the calls were made is not given here. The list comes from a sample in which actives are over-represented; it also holds similar structures and randomly drawn compounds.

This test deals with Ataxin-2 (Homo sapiens) (UniProt Q99700). The experiment in a line: qHTS for Inhibitors of ATXN expression. The format is functional. Background: Quantitative high-throughput screening tests each substance at several concentrations.
Sequence of Ataxin-2 (Homo sapiens) (Q99700 whole entry): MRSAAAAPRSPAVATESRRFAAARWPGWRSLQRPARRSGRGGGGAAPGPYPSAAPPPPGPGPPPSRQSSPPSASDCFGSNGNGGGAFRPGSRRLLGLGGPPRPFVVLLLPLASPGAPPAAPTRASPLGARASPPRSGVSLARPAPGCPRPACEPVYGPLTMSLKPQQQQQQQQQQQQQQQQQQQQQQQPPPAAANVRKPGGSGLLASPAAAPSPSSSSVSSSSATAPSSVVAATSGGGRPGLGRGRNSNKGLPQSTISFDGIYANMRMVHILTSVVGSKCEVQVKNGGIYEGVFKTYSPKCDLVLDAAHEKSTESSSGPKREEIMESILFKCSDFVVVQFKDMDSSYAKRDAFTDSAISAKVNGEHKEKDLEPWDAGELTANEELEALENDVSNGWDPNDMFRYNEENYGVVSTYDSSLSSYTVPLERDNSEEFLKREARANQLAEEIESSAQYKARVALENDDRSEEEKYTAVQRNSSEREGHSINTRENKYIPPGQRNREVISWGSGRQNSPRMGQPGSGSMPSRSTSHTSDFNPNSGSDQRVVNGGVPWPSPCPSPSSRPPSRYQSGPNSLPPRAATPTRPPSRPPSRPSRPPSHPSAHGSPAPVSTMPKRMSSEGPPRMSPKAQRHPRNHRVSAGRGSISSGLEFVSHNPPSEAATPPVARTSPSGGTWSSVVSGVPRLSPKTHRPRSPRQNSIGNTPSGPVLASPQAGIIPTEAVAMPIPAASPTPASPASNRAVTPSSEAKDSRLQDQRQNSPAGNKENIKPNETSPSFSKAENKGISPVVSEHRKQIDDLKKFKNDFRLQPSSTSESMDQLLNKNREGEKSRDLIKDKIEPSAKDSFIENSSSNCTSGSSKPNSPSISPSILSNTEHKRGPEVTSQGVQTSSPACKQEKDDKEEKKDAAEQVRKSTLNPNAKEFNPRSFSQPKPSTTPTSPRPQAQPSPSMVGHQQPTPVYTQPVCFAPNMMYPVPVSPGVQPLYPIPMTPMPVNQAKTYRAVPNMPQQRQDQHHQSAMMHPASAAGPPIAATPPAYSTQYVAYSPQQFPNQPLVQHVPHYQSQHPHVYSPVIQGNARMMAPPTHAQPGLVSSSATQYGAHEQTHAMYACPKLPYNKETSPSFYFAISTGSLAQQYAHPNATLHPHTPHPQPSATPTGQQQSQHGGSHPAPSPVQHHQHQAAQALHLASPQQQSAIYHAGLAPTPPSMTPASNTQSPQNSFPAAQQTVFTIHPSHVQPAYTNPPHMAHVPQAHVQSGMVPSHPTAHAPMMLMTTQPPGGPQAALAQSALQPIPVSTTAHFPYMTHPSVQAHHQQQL
Turning to `COc1ccc(CCNc2ncnc3c2cnn3-c2cc(Cl)ccc2C)cc1`, the Potency was 22.4 µM (active). As for `CC(C)Cn1c(N)c(C(=O)COC(=O)c2cccnc2Cl)c(=O)n(C)c1=O`, the entry is “inactive”.

With `O=C(/C=C/c1ccc([N+](=O)[O-])cc1)c1ccccc(=O)c1O`, the Potency was 13.4 µM (active). The figure for `NC(Cc1ccc(F)cc1)c1csc(Nc2nccc(C(F)(F)F)n2)n1` (stereo not drawn) is 39.8 µM (active). The entry for `CCC(=O)Nc1c(OC(=O)CC)ccc2c(C)cc(=O)oc12` is “inactive”; for `O=C(OCCN1C(=O)c2cccc3c(N4CCOCC4)ccc(c23)C1=O)c1cccc(Cl)c1` it is “inactive”. The entry for `COc1cc(OC)cc(C(=O)NNC(=S)NC(=O)c2cccnc2)c1` is “inactive”. With `CN(C(=O)COC(=O)c1nc(Cl)c(Cl)c(Cl)c1Cl)C1CCS(=O)(=O)C1` (stereo not drawn), the Potency is 33.6 µM (active). The entry for `CN(Cc1ccc(OC(F)F)cc1)C(=O)C1CCN(S(=O)(=O)c2ccc3c(c2)OCCO3)CC1` is “inactive”; for `COc1ccccc1NC(=O)c1sc2nc(Cc3ccccc3)cc(C(F)(F)F)c2c1N` it is “inactive”; for `O=C(O)c1ccc(Nc2nc(-c3cc4ccccc4oc3=O)cs2)cc1O` it is “inactive”. The figure for `CCC(=O)NC1=C(Cl)C(=O)C(NC(=O)CC)=C(Cl)C1=O` is 5.01 µM (active); for `CCOc1cc(C(c2c(C)[nH]n(-c3ccccc3)c2=O)c2c(C)[nH]n(-c3ccccc3)c2=O)ccc1O` it is 28.2 µM (active). The entry for `CCOc1ccc(S(=O)(=O)N2CCN(C)CC2)cc1NC(=O)c1ccccc1F` is “inactive”; for `COc1ccc(/C=c2\s/c(=C(/C#N)C(=O)NCc3ccco3)n(-c3ccccc3)c2=O)cc1` it is “inactive”.

Take `Cc1cc(C)c(C#N)c(SCC(=O)C2CC2)n1`: the Potency result is “inactive”.

On to `COCCn1c(=N)c(C(=O)NC(C)c2ccccc2)cc2c(=O)n3cc(C)ccc3nc21` (stereo not drawn), for which the Potency result was “inactive”. The figure for `Cc1ccc(/C=C2/SC(=S)N(CCC(=O)N3CCN(C)CC3)C2=O)cc1` is 11.9 µM (active); for `O=C(NC1CCCCC1)Sc1ccc(Cl)cc1` it is 35.5 µM (active); for `CC(=O)c1ccc2c(c1)c(C#N)c1ccccc1[n+]2[O-]` it is “inactive”. As for `CCC(=O)Nc1cc2nc(O)cc(C)c2cc1C`, the entry is “inactive”; as for `COCc1cc(C)nc2sc(C(=O)Nc3ccccc3C)c(N)c12`, “inactive”; as for `CS(=O)(=O)c1nc(-c2ccc(Br)cc2)cc(-c2ccccc2)c1C#N`, 28.2 µM (active). Consider `Cc1nn(CC(=O)N2CCN(c3ccc(Cl)cc3)CC2)c(=O)c2cccn12`, for which the Potency result was “inactive”.

As to `C=CCN1c2ccccc2Sc2cnccc21`, the Potency entry is “inactive”. For `CC1(C)CNc2cc([N+](=O)[O-])ccc2S1`, the Potency result was “inactive”. The entry for `COc1ccc(NC(=O)CSc2n[nH]c(C(C)C)n2)c([N+](=O)[O-])c1` is “inactive”; for `Cc1ccc2nc(O)c(C3C(C#N)=C(N)Oc4c3ccc3cccnc43)cc2c1` (stereo not drawn) it is 22.4 µM (active); for `C=C(C(=O)c1ccccc1)C(C)CC(=O)c1ccccc1` (stereo not drawn) it is 15.8 µM (active). As for `CCCn1c(=N)c(C(=O)NCc2cccnc2)cc2c(=O)n3cc(C)ccc3nc21`, the entry is “inactive”. As for `CN1C(=O)c2cccc3c(N)ccc(c23)C1=O`, the entry is “inactive”; as for `COCCNC(=O)c1ccc(Cn2c(SCC(N)=O)nc3ccccc3c2=O)cc1`, “inactive”; as for `Cc1ccc(S(=O)(=O)Nc2cc(C)c(O)c(Sc3nnc(C)[nH]3)c2)cc1`, “inactive”.

In the case of `COc1ccc(C)c2sc(N(CCCN(C)C)C(=O)c3ccc(S(=O)(=O)N4CCc5ccccc5C4)cc3)nc12`, the Potency is 22.4 µM (active). With `COc1cccc(-c2cnc3c(NC(C)=O)cc(-c4cccc(NS(C)(=O)=O)c4)cn23)c1`, the Potency was 28.2 µM (active). As for `CN(C)/C=N/C(=S)Nc1cc(Cl)cc(Cl)c1`, the entry is “inactive”; as for `Clc1cccc(Nc2nc(-c3ccncc3)cs2)c1`, “inactive”; as for `CC(C)(C)CC(C)(C)NC1=Nc2cc(Cl)c(Cl)cc2NC12C[C@H]1CCC(=O)N3CC[C@@H](C2)[C@@H]13` (stereo partly drawn), 31.6 µM (active).

`Cc1ccc(S(=O)(=O)N2CCCCC2)cc1C(=O)Nc1ccc(S(=O)(=O)Nc2ncccn2)cc1`: the Potency entry was “inactive”. As for `COc1ccccc1N1C(=O)C2C(C(=O)c3ccccc3)=NN(c3ccc(Br)cc3)C2C1=O` (stereo not drawn), the entry is “inactive”. As for `COC(=O)c1sc(-c2ccc(C(C)(C)C)cc2)cc1NC(=O)/C=C/C(=O)O`, the figure is 39.8 µM (active); as for `O=S(=O)(Nc1ccc(-c2cn3cccnc3n2)cc1)c1ccccc1`, “inactive”. As for `O=C(O)c1cc(-c2ccc(/C=C3/SC(=S)N(Cc4ccccc4)C3=O)o2)ccc1Cl`, the entry is “inactive”. Regarding `COc1cc(/C=C/C(=O)N2C(=O)c3cccc(N)c3C2=O)cc(OC)c1OC`, the Potency entry was “inactive”. The figure for `O=C(CCS(=O)(=O)c1ccc(F)cc1)Nc1nc(-c2ccncc2)cs1` is 39.8 µM (active). On to `O=C(CCSc1ccc(Cl)cc1)Nc1cccnc1`, for which the Potency result is “inactive”. The entry for `NC(=O)c1nsc(C(=O)N(c2cccc(F)c2)C(C(=O)NCc2ccccc2)c2ccc(O)cc2)c1N` (stereo not drawn) is “inactive”; for `O=C(O)/C=C/c1nc(-c2ccccc2)n2ccccc12` it is “inactive”; for `CCc1ccc(-c2cn3nc(C)c(C)nc3n2)cc1` it is “inactive”. As for `Cc1nnc(N/N=C/c2ccc(-c3ccc(Br)cc3)o2)n1N`, the entry is “inactive”. As for `CC(C)(C)c1ccc(C(=O)N2CCC(=O)N(C(COCc3ccccc3)Cc3ccccc3)CC2)cc1` (stereo not drawn), the figure is 28.2 µM (active). In the case of `CC(C)NS(=O)(=O)c1ccc(NC(=O)C(C)OC(=O)C2CCC2)cc1` (stereo not drawn), the Potency result was “inactive”. The entry for `CCCCN(C)S(=O)(=O)c1ccc(C(=O)Nc2sc3c(c2C(=O)OCC)CCN(C(C)C)C3)cc1` is “inactive”; for `O=C1/C(=C\c2cc([N+](=O)[O-])ccc2O)SC(=S)N1Cc1ccc(Cl)cc1` it is 35.5 µM (active). As for `CC(C)C(Cl)=NOC(=O)Nc1ccc(S(N)(=O)=O)cc1`, the figure is 21.2 µM (active); as for `CCOC(=O)C1=C(Nc2ccccc2)S/C(=C\c2ccc(OCC(=O)O)c(OCC)c2)C1=O`, “inactive”; as for `CCC(=O)c1ccc(/C=C/c2nc3ccccc3n2C)o1`, “inactive”. As for `CC(=O)C1=C(C)NC(SCC(=O)Nc2nc3ccccc3s2)=C(C#N)C1c1ccc(Cl)cc1` (stereo not drawn), the entry is “inactive”.

On to `COc1cc(NS(=O)(=O)c2ccc3ccccc3c2)c2ncccc2c1`, for which the Potency entry was “inactive”.

For the molecule `Cc1ccc2nc3c(cc(C#N)c(=O)n3-c3nccs3)c(=O)n2c1`, the Potency result was “inactive”. As for `CN(Cc1ccccc1)C(NC(=O)c1ccco1)C(Cl)(Cl)Cl` (stereo not drawn), the entry is “inactive”; as for `O=C(COC(=O)Cc1c[nH]c2ccccc12)Nc1cc(S(=O)(=O)N2CCOCC2)ccc1Cl`, “inactive”; as for `Cc1c(O)ccc2c(CN3CCN(C/C=C/c4ccccc4)CC3)cc(=O)oc12`, “inactive”. As for `COC(=O)C1=C(C)N(Cc2ccccc2)C(NCc2ccc(OC)cc2)=N[C@H]1c1cccc(F)c1`, the figure is 35.5 µM (active); as for `Cc1c(Cc2ccccc2)c(NCCCO)n2c(nc3ccccc32)c1C#N`, “inactive”. With `Sc1nnc(-c2ccccc2)n1/N=C/c1cccc(Cl)c1`, the Potency entry is “inactive”. As to `COc1ccc2c(c1)CCCC21SC(NC(C)=O)=NN1C(C)=O` (stereo not drawn), the Potency result is “inactive”.

For `N#CC1=C(N)Oc2ccc3ccccc3c2C1c1cccnc1` (stereo not drawn), the Potency was 12.6 µM (active).

In the case of `Cc1cc2cc(C#N)c(NCCN=C(S)NCCCN3CCOCC3)nc2cc1C`, the Potency result was “inactive”. `Cc1ccc(CN2CCC(CNC(=O)Nc3ccc(Cl)cc3)C2)cc1` (stereo not drawn): the Potency is 39.8 µM (active).

Take `CCc1cc(=O)oc2cc3occ(-c4ccc(OC)c(F)c4)c3cc12`: the Potency was 22.4 µM (active). On to `Cc1c(N=C2N=C(NC(=O)c3ccc(F)cc3)c3ccccc32)c(=O)n(-c2ccccc2)n1C`, for which the Potency result is “inactive”. As for `COC(=O)c1ccc(C)c(NC(=O)CSc2nc3nc(O)cc(O)c3s2)c1`, the entry is “inactive”; as for `Cc1cccc(OCCCC(=O)N2CCCCCC2)c1C`, “inactive”; as for `CC(=O)OC[C@H]1O[C@@H](Oc2cc3ccc(=O)oc3cc2OC(C)=O)[C@H](OC(C)=O)[C@@H](OC(C)=O)[C@@H]1OC(C)=O`, “inactive”.

Regarding `C/C(=N\NC(=O)c1cc2ccccc2cc1O)c1cccs1`, the Potency entry was “inactive”.

Consider `O=S(=O)(CCc1ccncc1)Cc1ccc2c3c(cccc13)CC2`, for which the Potency result is “inactive”. The entry for `CCCOc1c(Br)cc(C2C3=C(CCCC3=O)N(C)C3=C2C(=O)CCC3)cc1OC` is “inactive”; for `O=c1oc2c3c4c(cc2c(C(F)(F)F)c1CCN1CCOCC1)CCCN4CCC3` it is “inactive”. Consider `O=C(CCCCn1c(=O)[nH]c2ccsc2c1=O)NCc1ccc2c(c1)OCO2`, for which the Potency result is “inactive”.

As for `CC(O)CNC12CC3CC(CC(C3)C1)C2` (stereo not drawn), the Potency result was “inactive”. Take `CC(Nc1nc(-c2ccc(F)cc2)cs1)c1nc2cc(C(F)(F)F)ccc2n1CCCO` (stereo not drawn): the Potency is 22.4 µM (active). The entry for `CCc1cc2c(-c3ccccc3)cc(=O)oc2c2c1OCN(Cc1ccc(C)cc1)C2` is “inactive”. As for `CCc1nc2c(OCCC3CCCCC3)cccn2c1N(C)C(=O)C1CC1`, the figure is 35.5 µM (active); as for `C(=N\Nc1ncnc2ccccc12)/c1ccccc1`, “inactive”; as for `O=C(N/C(=C/c1ccccc1Cl)C(=O)N1CCCC1)c1ccccc1`, “inactive”. The entry for `Cc1ccc2c(CN(C)Cc3ccccc3)cc(=O)oc2c1C` is “inactive”. In the case of `Cn1c(C(=O)N2CCN(C(=O)c3ccco3)CC2)cc2c(=O)n3ccccc3nc21`, the Potency result is “inactive”.

Turning to `COc1ccc(Nc2ccc3c(c2)=NC2(CCCCC2)[N+]=3[O-])cc1`, the Potency is 20 µM (active). The figure for `CC(=O)NS(=O)(=O)c1ccc(/N=c2\ssc3c2-c2cc(C)ccc2NC3(C)C)cc1` is 39.8 µM (active). As for `COC(=O)CN1C(=O)N/C(=C/c2cc(Cl)c(OC)c(OC)c2)C1=O`, the entry is “inactive”.

Take `O=C(Cn1nnc2ccccc2c1=O)Nc1ccc(S(=O)(=O)N2CCOCC2)cc1`: the Potency result is “inactive”. Consider `C=CCc1cc(Cl)ccc1OCCCNC(C)C`, for which the Potency result is “inactive”. The figure for `O=[N+]([O-])c1ccc(S(=O)(=O)c2ccccc2)nc1` is 5.62 µM (active); for `COc1cccc(NC(=O)CN(C)C(=O)[C@@H]2CCCN2C(=O)c2cccs2)c1` it is “inactive”; for `Cc1ccc(C)c(OCC(O)CN2CCC(Cc3ccccc3)CC2)c1` (stereo not drawn) it is 39.8 µM (active). Take `CC(C)(C)C(=O)Cn1ncc(Br)c(Br)c1=O`: the Potency is 15.8 µM (active). With `O=c1c2ccccc2sn1-c1ccc(Cl)cc1Cl`, the Potency was 35.5 µM (active).

Source of the values: ChEMBL document CHEMBL1201862, “PubChem BioAssay data set” (2004).
